High-throughput results deposited in PubChem BioAssay by National Center for Advancing Translational Sciences (NCATS).
In the library only some 12% were active in any assay of this set; here they are far more common.
G9a inh: G9a (human) methyltransferase inhibition; Q96KQ7; Potency, µM (highest dose often 102 µM), inactives show at the top dose activity, negative = inhibition, most hits filed as inhibitors; G9a H3K9 monomethylation, AlphaScreen, 2 h; 8.8% of 350,000 active; AID 504332; note: potency is the fitted concentration of half-maximal effect; % is set by controls: 0 for no effect and ±100 for the full control effect; nearly all actives have a fitted effect of over 75% in size
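Signal arises when biotinylated H3K9 peptide, once monomethylated, bridges streptavidin donor and antibody-captured acceptor beads. Enzyme at 20 nM was preincubated 15 min with test compounds; peptide 500 nM and SAM 20 uM then reacted for 2 h.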
JMJD2A Tudor: JMJD2A Tudor domain (human) inhibition. O75164. AlphaScreen JMJD2A-Tudor / H3K4me3 peptide binding. Potency, µM (top dose mostly 114 µM), inactives show at the highest dose activity change, negative = inhibition, actives largely listed as inhibitors. 4.4% of 390,000 active. AID 504339; note: potency is the fitted concentration of half-maximal effect; % is set by controls: 0 for no effect and ±100 for the full control effect; nearly all actives have a fitted effect of over 50% in size
BAZ2B inh: inhibitors of human BAZ2B bromodomain. Q9UIF8. AlphaScreen BAZ2B-H3K14Ac peptide displacement. Potency, µM (series often up to 114 µM), for inactives: at the top dose activity change, negative = inhibition, usual class: inhibitors. 4.4% of 360,000 active. AID 504333; note: potency is the fitted concentration of half-maximal effect; % is set by controls: 0 for no effect and ±100 for the full control effect; nearly all actives have a fitted effect of over 60% in size
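Compounds, titrated to a top concentration of 110 uM, were incubated 30 min at room temperature with preformed BAZ2B/acetyl-K14 H3 peptide complex (50 nM each). Proximity signal was measured by AlphaScreen after 20 min with beads.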
HP1b chromo inh: blocks HP1-beta chromodomain binding to methylated histone tails | P83916 | AlphaScreen HP1-beta / biotin-H3K9me3 peptide binding | Potency, µM (doses to about 114 µM), for inactives: at the highest dose activity change, negative = inhibition, actives largely listed as inhibitors | 0.56% of 390,000 active; note: potency is the fitted concentration of half-maximal effect; nearly all actives have a fitted effect of over 70% in size
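Compound inhibition of the preformed complex between 50 nM HP1-beta and 50 nM biotinylated H3K9me3 peptide was read by AlphaScreen. Buffer was PBS pH 7.4 with 0.01% Tween-20. Incubations ran 30 min at room temperature, with 10 ug/mL donor/acceptor beads.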
PLK1 PBD block: PLK1 (human) polo-box domain binding inhibition. P53350. Plk1 PBD binding of FITC phosphopeptide, fluorescence polarization. Potency, µM, inactives show max response, negative = inhibition, usual class: inhibitors. 2.8% of 360,000 active; note: potency is the fitted concentration of half-maximal effect; series mostly up to about 57 µM; % is set by controls: 0 for no effect and ±100 for the full control effect; nearly all actives have a fitted effect of over 65% in size
PI5P4K alpha inh: PI5P4K alpha (human) kinase inhibition; PI5P4Kalpha enzyme, ADP-Glo luminescence, 60 min; active compounds read low; max response, %; AID 652105; 1.2% of 330,000 active; active = max response of -50% or lower; inconclusive = between -30% and -50%; inactive = -30% or higher; note: value at the top dose of about 77 µM; % is set by controls: 0 for no effect and ±100 for the full control effect
Target sequence (P48426 whole entry, looked up): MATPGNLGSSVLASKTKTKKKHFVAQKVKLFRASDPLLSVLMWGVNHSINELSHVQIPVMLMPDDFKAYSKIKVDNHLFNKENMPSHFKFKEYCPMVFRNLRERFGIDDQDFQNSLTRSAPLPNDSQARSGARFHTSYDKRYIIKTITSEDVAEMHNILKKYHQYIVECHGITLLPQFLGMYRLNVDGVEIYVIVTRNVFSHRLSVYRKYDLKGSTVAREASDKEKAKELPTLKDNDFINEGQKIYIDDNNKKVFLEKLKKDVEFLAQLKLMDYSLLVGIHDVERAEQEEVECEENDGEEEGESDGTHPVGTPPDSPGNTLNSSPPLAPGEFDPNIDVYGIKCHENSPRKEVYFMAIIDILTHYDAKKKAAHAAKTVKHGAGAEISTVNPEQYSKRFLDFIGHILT
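Controls without substrate or without enzyme flank wells where PI5P4Kalpha converts substrate using 5 microM ATP (final). Incubation lasts 60 minutes at room temperature; ADP formed is read by ADP-Glo luminescence.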
Numbers without * were called inactive; u = inconclusive; x = no result given; [ ] = remark or other dose. Unless noted, calls come from the whole dose curve; as a rule, active = well fitted curve in the direction sought with a large enough effect; inconclusive = small, poorly fitted or top-dose-only effect, or another doubt; inactive = no such curve, though single readings can be large; an effect the other way counts as inactive or inconclusive.

SMILES	G9a inh	JMJD2A Tudor	BAZ2B inh	HP1b chromo inh	PLK1 PBD block	PI5P4K alpha inh
COc1ccc2c(c1)c(=O)oc1c(C)c(OC(C)C(=O)N[C@@H](Cc3c[nH]c4ccc(O)cc34)C(=O)O)ccc12 (some centres undefined)	x	u	50µM*	6%	-7%	-16
NC(=O)[C@@H]1CCCNc2c(F)cc([N+](=O)[O-])cc2C(=O)N[C@@H](CCC(=O)O)C(=O)N[C@@H](CO)C(=O)N1	79µM*	-22%	-36%	24%	-8%	-5
Cc1ccc(CNC(=O)c2ccccc2NC(=O)CN2CC(C)OC(C)C2)cc1 (centres undefined)	18%	-6%	1%	15%	-12%	1
Cn1c(-c2ccccc2)cnc1NCc1ccc(F)cc1	x	35µM*	u	u	0%	-5
CCOc1ccc(/C(O)=C2/C(=O)C(=O)N(CC3CCCO3)C2c2ccc(C)o2)cc1 (centres undefined)	34%[12.7 µM]	u	-7%	49%	-4%	5
O=C(CN1C(=O)NC2(CCCCC2)C1=O)N1CCN(c2ncccn2)CC1	3%[59 µM]	-2%	-4%	20%	4%	4
S=c1[nH]nc(COc2ccc(Cl)cc2)n1-c1ccc(Cl)cc1	1%[0.501 µM]	u	u	-16%	u	0
O=c1c2ccccc2sn1-c1ccc(S(=O)(=O)N2CCCCC2)cc1	x	8.9µM*	x	u	1.3µM*	x
CCOC(=O)c1ccc(S(=O)(=O)N2CCN(c3nc(-c4ccccc4)nc4ccccc34)CC2)cc1	x	-4%	x	19%	x	x
CCn1c(SCC(=O)N/N=C/C(C)=C/c2ccco2)nnc1-c1ccccc1	13%[59 µM]	u	u	-16%	-15%	x
CC1(C)O[C@@H]2C[C@H]3[C@H]4C[C@H](F)C5=CC(=O)C=C[C@@]5(C)[C@@H]4[C@H](O)C[C@]3(C)[C@]2(C(=O)CO)O1	17%[21.5 µM]	x	x	x	x	x
COc1ccc(OC)c(-n2c(-c3ccccc3)n[nH]c2=S)c1	u	3.2µM*	-5%	21%	-7%	-1
O=C(C1CCCN(Cc2cccnc2)C1)N1CCCCC1 (centres undefined)	4µM*	u	22µM*	u	-2%	1
COc1ccc(N2C(=O)C(Cl)=C(Nc3c(C)n(C)n(-c4ccccc4)c3=O)C2=O)cc1	8.9µM*	u	u	17%	24µM*	x
CCC(c1c(C)[nH]oc1=O)c1c(C)[nH]oc1=O	u	25µM*	-97%	-4%	-18%	-2
O=C(Nc1nc2ccccc2n1CCN1CCOCC1)c1cccc([N+](=O)[O-])c1	9%[59 µM]	x	x	x	x	x
CCC1CN(C(=O)N2CCC(C(=O)NCCCc3ccccc3)CC2)c2ccccc2O1 (centres undefined)	-44%[59 µM]	u	u	14%	x	x
CN(C)S(=O)(=O)c1ccc(C(=O)Oc2cc(=O)[nH]c3ccccc23)cc1	71µM*	-14%	-2%	44%	8.4µM*	0
COc1cccc(-c2nnc(-c3ccc(C)o3)o2)c1	13µM*	-16%	-4%	30%	-3%	x
O=C(NNC(=O)c1cc(Cl)ccc1O)c1cccc(S(=O)(=O)N2CCOCC2)c1	77%[2.33 µM]	-22%	-1%	19%	-19%	-11
CCOc1ncccc1C(=O)Nc1ccc(C)c(S(=O)(=O)N2CCCCCC2)c1	12%[59 µM]	20µM*	0%	46%	-14%	17
CC(OC(=O)c1ccc2c(=O)n3c(nc2c1)CCC3)C(N)=O (centres undefined)	3%	u	-18%	-4%	21µM*	-9
Cc1cccc(C(O)c2ncc(-c3ccc(C(F)(F)F)cc3)[nH]2)c1C (centres undefined)	x	x	x	x	0%	6
O=C(Cn1cc(SCc2ccccc2F)c2ccccc21)N1CCCCC1	4%[59 µM]	-8%	-7%	22%	x	x
CC1=C/C(=C\c2ccc(Br)o2)C(=O)O1	u	40µM*	32µM*	u	19µM*	u
CC1CCc2c(sc3nnn(CC(=O)Nc4c(C(C)C)cccc4C(C)C)c(=O)c23)C1 (centres undefined)	-5%[59 µM]	-14%	-1%	8%	x	x
O=C(NCc1nnnn1-c1ccc(Cl)cc1)c1ccc(Br)o1	u	3%	16%	24%	4%	4
COc1cc(CN2CCC(C(=O)NCCC(C)C)CC2)ccc1OCc1ccccc1	50µM*	28µM*	-37%	u	6%	-3
Cc1cc(C(=O)Nc2cccc(F)c2)c2c(C)nn(-c3cccc(Cl)c3C)c2n1	7%[59 µM]	3%	-7%[57.1 µM]	31%	x	x
N#CC1=C2N=C(N)c3ccccc3N2C2=C(C(=O)CCC2)C1c1ccccc1F (centres undefined)	-39%	u	u	-11%	-6%	1
